Hit rate of the full screen: of about 52,000 compounds, about 4,300 (8.3%) were called active. The entries come from a sample that favours actives as a whole. Values without a mark were called inactive. No stated cut-off is given here; in the data, active means survival mostly below about 52% (no sharp cut-off); inactive means mostly above about 56%.

This experiment has as its system DeltatarO mutant. The experiment is described as follows: S. aureus survival, RN4220 and DeltatarO strains – OD600, teichoic acid synthesis inhibitors, primary screen (AID 463173). The note with it: S. aureus RN4220 wild type/DeltatarO growth, OD600, 18 h, active compounds read low, screened at 18.75 µg/mL (by protocol).
With `COc1cccc(C(C(=O)NCc2ccco2)N(C(=O)Cn2nnc3ccccc32)C2CC2)c1OC` (centres undefined), the survival was 107%.

As for `O=C(NCc1cccc(Cl)c1)C1CCCN(c2ncnc3onc(-c4ccc(F)cc4)c23)C1` (centres undefined), the survival was 90%. For the molecule `COC(=O)c1sccc1S(=O)(=O)N(CC(=O)NCc1ccc(C)cc1)c1ccc(C)c(C)c1`, the survival is 68%.

Take `COCCn1c(SCC(=O)c2ccc(OC)cc2)nc2cc(C(=O)NC3CCCC3)ccc2c1=O`: the survival is 94%. The result for `Nc1c(C(=O)c2ccc(F)cc2)sc(Nc2ccccc2F)c1S(=O)(=O)c1ccc(Br)cc1` reads 67%. The result for `CCCCC(CC)CNC(=O)C1CCC(CNS(=O)(=O)c2cccc3nsnc23)CC1` (centres undefined) reads 65%; that for `COc1cc(CN(C(=O)c2cccc(Cl)c2)c2ccccn2)cc(OC)c1OC`, 82%; that for `Cc1ccc(NC(=O)N2CC3CCCN3c3ccccc32)cc1Cl` (centres undefined), 62%.

With `CCOc1cc(CNc2ccc(C(=O)O)cc2)ccc1OCc1ccccc1`, the survival is 47% (active). To `CC(C)CNc1ncnc2onc(-c3ccc(Cl)cc3)c12` belongs 71%. To `COc1cc(C)ccc1OCCn1c(-c2ccc(Cl)cc2)nc2ccccc2c1=O` belongs 62%.

Regarding `CC1C(C(=O)Nc2ccccc2)CCCC1(C)C(=O)O` (centres undefined), the survival is 80%. In the case of `O=C(Nc1ccc2oc(-c3cccnc3)nc2c1)c1ccc(-c2ccc(Cl)cc2)o1`, the survival was 73%.

Turning to `CCOc1ccccc1-c1nc(C(N)=O)c2c(n1)n(-c1ccc3c(c1)OCO3)c(=O)n2C`, the survival was 79%. To `Cc1c(C(=O)Nc2cc(F)ccc2F)sc2nc(-c3ccc(F)cc3)cn12` belongs 107%; to `COc1ccc(CNC(=O)CCc2c(C)nc3c(c(C)nn3-c3ccccc3)c2C)cc1`, 78%. Consider `COc1ccc(CNC(=O)CSc2ncc(S(=O)(=O)c3ccc(Br)cc3)c(=O)[nH]2)cc1`, for which the survival is 62%. Take `CCc1ccc2occ(CC(=O)Nc3sc4c(c3C(=O)NCCOC)CCCC4)c2c1`: the survival was 77%.

Regarding `COc1cccc(CNC(=O)CSc2n[nH]c(-c3ccccc3Cl)n2)c1`, the survival is 60%. The result for `CS(=O)(=O)Nc1ccccc1C(=O)O` reads 81%; that for `COc1ccc2c(c1)cc1c(=O)n(CC(=O)NCCCOC(C)C)nc(C)n12`, 80%; that for `O=C(CCC(=O)N1Cc2ccccc2Oc2ncccc21)Nc1ccc(Cl)cc1`, 37% (active). As for `CC(C)Oc1ccc(C(=O)N2CCN(CCc3ccccn3)CC2)cc1`, the survival is 68%. To `Cc1ccc(-c2cc(C(=O)N3CCCC3)no2)cc1` belongs 98%; to `Cc1cc(C)cc(N(C)S(=O)(=O)c2nnc(NC(=O)COc3ccc(Cl)cc3)s2)c1`, 80%. The result for `N#C/C(=C/c1ccc(-c2ccc(Cl)c(C(=O)O)c2)o1)C(=O)NC1CCCC1` reads 96%; that for `CCc1cccc(NC(=O)CCC(=O)N2CCSc3ccccc32)c1`, 57%; that for `Cc1cccc(OCc2nc(CC(=O)Nc3ccc(C)c(C)c3)cs2)c1`, 85%. The result for `CCOC(=O)C1(C)C=C(Nc2ccc(C(N)=O)cc2)C(=O)N1c1ccccc1` (centres undefined) reads 68%; that for `Cc1c(C(=O)Nc2ccccc2)sc2nc(-c3cc4ccccc4oc3=O)[nH]c(=O)c12`, 66%; that for `CCOc1cc(C)c(C(C)C)cc1S(=O)(=O)n1ccnc1CC`, -3% (active). Turning to `Cc1sc2ncn(CC(=O)Nc3ccc(C(C)C)cc3)c(=O)c2c1S(=O)(=O)N1CCN(c2ncccn2)CC1`, the survival was 59%. On to `Cc1cccc(NC(=O)c2ccc3c(c2)CCN3S(=O)(=O)c2ccccc2)c1C`, for which the survival is 38% (active). To `c1ccc(N2CCN(c3ccccc3)C2c2cccs2)cc1` belongs 67%.

Turning to `Cc1ccc(Oc2nc3c(c(=O)n(Cc4ccccc4)c(=O)n3C)n2C)cc1C`, the survival is 44%. As to `COCCNC(=O)Cn1nc(N2CCN(c3ccccc3OC)CC2)ccc1=O`, the survival was 94%.

In the case of `CC(C)(C)OC(=O)N/N=C/c1cccc(O)c1`, the survival was 79%. The result for `COc1ccc(-n2c(SCC(=O)NC3CCCCC3)nc3c([nH]c4ccccc43)c2=O)cc1` reads 37% (active). Regarding `CCOc1ccccc1C(=O)Nc1cc(-c2nc3cccnc3s2)ccc1C`, the survival was 37% (active). To `CCC(C(=O)OC(C)C)n1cnc2sc3c(c2c1=O)CCC(C)C3` (centres undefined) belongs 93%. For the molecule `COc1ccccc1-c1c(C(F)(F)F)oc2c(CN3CCCCC3C)c(O)ccc2c1=O` (centres undefined), the survival is 62%.

In the case of `CCc1c(C)sc2c1CCN(C(=O)Nc1cc(Cl)c(OC)cc1OC)C2c1ccccc1` (centres undefined), the survival is 63%.

For the molecule `COc1cc(NC(=O)Nc2nnc(N3CCCCC3)s2)cc(OC)c1`, the survival is 68%. Take `Cc1ccc2nc(N3CCN(C(=O)C4COc5ccccc5O4)CC3)sc2c1` (centres undefined): the survival is 89%. To `CCOc1ccccc1NC(=O)Cn1c(=O)ccc2cc(S(=O)(=O)N3CCC(C)CC3)ccc21` belongs 55%; to `CCN(CC)c1cc(C)c2cc(NC(=O)c3cccc(F)c3)ccc2n1`, 42%; to `Cc1cc(C)cc(Nc2ncnc3onc(-c4ccc(F)cc4)c23)c1`, 84%. The result for `CN(C1CCCCC1)C(c1ccc(F)cc1)c1nnnn1C1CCCCC1` (centres undefined) reads 83%; that for `Cc1cc(C)c(NC(=O)C2CCN(c3nn4c(=O)cc(C)nc4s3)CC2)c(C)c1`, 103%. To `CCOCCCNC(=O)c1[nH]c2cc(C)ccc2c1Sc1ccc(Cl)cc1` belongs 85%.

For `Cc1cccc(NC(=O)c2oc3ccccc3c2NC(=O)c2cc(=O)c3ccccc3o2)c1`, the survival is 73%.

`CCN(CC)S(=O)(=O)c1ccc2c(c1)N(CC(=O)N1CCN(c3cccc(C(F)(F)F)c3)CC1)C(=O)CO2`: the survival is 68%.

For `COC(=O)C12CC3CC(CC(C(=O)OC)(C1)C3=O)C2=O`, the survival is 116%. The result for `CC(=O)N1CCc2cc(CNS(=O)(=O)c3ccc(Cl)s3)ccc21` reads 70%; that for `COc1ccc(C)cc1-n1c(-c2ccc(C)cc2)cc2c1CC(C)(C)CC2=O`, 114%; that for `Cc1nc2c(C(=O)NCCc3ccccc3)c[nH]n2c(=O)c1Cc1ccc(F)cc1Cl`, -16% (active). To `CCN(c1cc(C)cc(C)c1)S(=O)(=O)c1nnc(NC(=O)c2cccc(F)c2)s1` belongs 37% (active); to `Cc1ccc(-n2nc(CO)c(C(=O)NCc3cccnc3)n2)cc1`, 90%.

Turning to `Cc1ccn2c(Nc3ccccc3C)c(-c3ccncc3)nc2c1`, the survival was 85%. The result for `CCN(CCCNC(=O)c1cc2cc3cc(OC)ccc3nc2s1)c1cccc(C)c1` reads 46% (active).

`Cc1ccc(CNC(=O)c2ccc3c(c2)N(Cc2ccccc2Cl)C(=O)CS3)cc1`: the survival was 50%.

With `CCOc1ccc(CNCc2c(C(=O)O)n(Cc3ccc(C)cc3)c3cc(C)ccc23)cc1`, the survival was 12% (active). As to `COc1ccc(NS(=O)(=O)c2cc3[nH]c(=O)c(=O)[nH]c3cc2C)cc1Cl`, the survival is 94%. In the case of `Cc1ccccc1CNC(=O)c1cnc2sc(N3CCOCC3)nn2c1=O`, the survival was 68%. In the case of `COc1ccc(Cn2ccc3nc(C)c(C(=O)Nc4ccc(OC)cc4OC)cc3c2=O)cc1`, the survival is 8% (active). The result for `Cc1cc(C)c2c(CC(=O)Nc3ccccc3C(F)(F)F)coc2c1` reads 72%; that for `O=c1cc(-c2ccccc2)nc(SCc2nc(-c3ccccc3Cl)no2)[nH]1`, 69%; that for `CC1CCC(N2CC(=O)N(C3CCCC3)C(c3ccc(Cl)cc3)C2=O)CC1` (centres undefined), 79%. To `CCOc1cc(-c2nnc(SCC(=O)NCc3ccc(C)cc3)nc2-c2ccc(OC)c(OCC)c2)ccc1OC` belongs 78%. The result for `CC1CCc2c(sc(NC(=O)Cc3ccccc3)c2C(=O)Nc2ccc(Cl)cc2)C1` (centres undefined) reads 57%; that for `CC1CCC(NC(=O)c2ccc(CSc3nc4ccncc4n3Cc3ccc(F)cc3)cc2)CC1` (centres undefined), 59%; that for `CCNC(=O)c1c(NC(=O)COc2ccc(F)cc2)sc2c1CCCC2`, 59%.

With `CN1CCN(C2(CNC(=O)c3ccc([N+](=O)[O-])cc3)CCCCC2)CC1`, the survival was 102%. The result for `CCn1c(=O)cc(OCC(=O)N2CCN(c3ccc(OC)cc3)CC2)c2ccccc21` reads 71%; that for `CCCCOC(=O)c1ccc(NC(=O)c2ccc3c(c2)CCCN3S(C)(=O)=O)cc1`, 96%. To `O=C1CC(C(=O)NCc2ccco2)C2(CCCCC2)O1` (centres undefined) belongs 85%; to `Cc1ccc(NC(=O)Cc2coc3ccc(C(C)C)cc23)cc1Cl`, 37% (active); to `COc1cccc(CNC(=O)c2nnc(Cc3ccc(Cl)cc3)o2)c1`, 91%.

Turning to `CCN(C(=O)Cn1ncc2c(=O)oc3ccccc3c21)c1ccccc1F`, the survival was 118%.

For `CC(C)c1ccc2oc(-c3ccc(NC(=O)c4cccc(Br)c4)cc3)nc2c1`, the survival was 44% (active).

Take `COc1ccc(Nc2nc(-c3ccccc3F)nc3ccccc23)cc1OC`: the survival was 99%. The result for `COc1ccc2c(CNCc3ccc(Cl)cc3)c(C(=O)O)n(Cc3ccccc3C)c2c1` reads 97%; that for `O=C(Cn1nc(-c2ccc(Cl)cc2)c2ccccc2c1=O)NCCN1CCOCC1`, 97%. To `Cc1ccc(CNc2nc3ccccc3c3nc(-c4cccc(C)c4)nn23)cc1` belongs 18% (active). Regarding `COc1cccc(NC(=O)c2sc3nc(C)c(C(=O)Nc4ccc(C)cc4C)c(-c4ccc(C)o4)c3c2N)c1`, the survival was 39% (active). To `COc1ccc(N2CCN(C(CNC(=O)C(=O)NCc3ccc(C)cc3)c3cccnc3)CC2)cc1` (centres undefined) belongs 61%; to `COc1ccc(NC(=O)C(CC(C)C)NS(=O)(=O)c2ccc3c(c2)oc(=O)n3C)cc1Cl` (centres undefined), 127%; to `CCOC(=O)c1cnc2ccc(C(=O)OC)cc2c1Nc1ccc(N2CCOCC2)cc1`, 144%.

In the case of `Cc1ccc(C)c(N2C(=O)N(Cc3cccc(C(F)(F)F)c3)c3ccccc3S2(=O)=O)c1`, the survival was 88%. The result for `Cc1ccc(NC(=O)Cn2ncn3c(cc4ccccc43)c2=O)c(C)c1` reads 45% (active); that for `CCCN(C(=O)CCc1nc(-c2ccc(C)cc2)no1)c1ccc(OCC)cc1`, -4% (active). As for `Cc1nc(SCC(=O)OC(C)(C)C)c2c3c(sc2n1)CCCC3`, the survival was 7% (active).

On to `COc1ccc(OCC(=O)N(Cc2ccc(C)o2)C2CCS(=O)(=O)C2)cc1` (centres undefined), for which the survival is 85%.

On to `CC1CCN(c2nn3c(=O)c(C(=O)NCCc4ccccc4)cnc3s2)CC1`, for which the survival is 95%.

Values taken from PubChem BioAssay AID463173 (ICCB-Longwood Screening Facility, Harvard Medical School, 2010).
